Results taken from PubChem BioAssay.

How the values were obtained:
[1] = molecular target: Tumor necrosis factor receptor superfamily member 10B (Homo sapiens) (UniProt O14763); experiment: viability loss of caspase-8 NB7 cells with TRAIL – with/without TRAIL, luminescence panel, confirmation (AID 651596); details: NB7 neuroblastoma + caspase-8, TRAIL sensitization, NB7 Caspase-8, with TRAIL, mean of runs, at 10 µM, stronger effect = higher value
[2] = as above; details: NB7 neuroblastoma + caspase-8, without TRAIL, NB7 Caspase-8, without TRAIL, mean of runs, at 10 µM

Sequence of Tumor necrosis factor receptor superfamily member 10B (Homo sapiens) (O14763 whole entry, looked up): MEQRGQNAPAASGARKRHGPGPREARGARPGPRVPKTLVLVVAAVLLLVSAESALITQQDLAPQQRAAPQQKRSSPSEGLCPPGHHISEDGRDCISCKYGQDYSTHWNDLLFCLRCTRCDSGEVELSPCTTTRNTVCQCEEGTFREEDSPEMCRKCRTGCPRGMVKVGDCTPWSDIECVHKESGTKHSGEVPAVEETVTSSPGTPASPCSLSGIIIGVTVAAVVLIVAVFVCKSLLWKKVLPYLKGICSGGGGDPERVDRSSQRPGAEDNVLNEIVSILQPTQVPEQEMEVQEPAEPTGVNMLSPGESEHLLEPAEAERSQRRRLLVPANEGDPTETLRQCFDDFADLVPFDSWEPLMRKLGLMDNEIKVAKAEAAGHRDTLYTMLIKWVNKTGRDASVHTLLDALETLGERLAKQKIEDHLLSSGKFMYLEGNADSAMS

SMILES | activity [1] [%] | activity [2] [%]
CCOC(=O)c1sc(NC(=O)c2ccccc2OC)nc1C | 26.1 | 31.9
CSc1ccc(/C=N/NC(=O)c2cccc(O)c2)cc1 | 78.8 | 71
FC(F)(F)c1cccc(-c2nc3nc(Cl)c(Cl)nc3[nH]2)c1 | 57.3 | 42.6
O=C(Cn1ncc(Cl)c(Cl)c1=O)c1ccc(Cl)cc1 | 99.7 | 99.6
C(/C=C/c1ccccn1)=C\c1ccccc1 | 7.58 | 14.6
Oc1ccccc1C=Nc1ccccc1-c1nc2ccccc2[nH]1 | 7.4 | 1.85
CCS(=O)(=O)c1ncc(Cl)c(C(=O)Nc2ccc(S(=O)(=O)N(C)c3ccccc3)cc2)n1 | 99.2 | 99.7
CC(C)C[C@H](NC(=O)c1nc[nH]c1C(=O)N[C@@H](CC(C)C)C(=O)OC(C)(C)C)C(=O)OC(C)(C)C | 72.4 | 63.2
Cc1nc(-c2ccc(NC(=O)c3cccs3)cc2)cs1 | 83.1 | 83.7
CC(C)[C@@H](CO)NC(=O)c1ccc2c3n(nc2c1)-c1ccccc1CO3 | 71.1 | 71.6
CCOc1ccc(C(=O)N/N=C/c2ccccc2[N+](=O)[O-])cc1 | 68 | 62.8
C=CCOc1cccc(/C=C/c2nc3ccccc3c(=O)[nH]2)c1 | 66.8 | 64.8
COc1ccc(-c2cc3nc4n(c(=O)c3s2)CCC4)cc1 | 71.1 | 70.4
Cc1cc(-c2ccc(F)cc2)n2ncc(-c3ccccc3)c2n1 | 76.6 | 84.3
COc1cccc(N2C(N)=NC(N)=NC2(C)C)c1 | 79.7 | 85
CC1C(=O)NN=C1C(=O)N/N=C\C(Br)=C\c1ccccc1 (configuration not stated) | 80.2 | 73.8
